# Compounds with a hit are over-represented: about 7% of the library has one in this group of screens.
# HP1b chromo inh = blocks HP1-beta chromodomain binding to methylated histone tails | AlphaScreen HP1-beta / biotin-H3K9me3 peptide binding | P83916 | AID 540317 | hit rate 0.56% among 390,000 | Potency, µM (highest dose often 114 µM), without a hit: at the highest dose activity change, negative = inhibition, actives largely listed as inhibitors; also: potency is read from the fitted curve at half-maximal effect; nearly all actives have a fitted effect of over 70% in size
#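 AlphaScreen: HP1-beta (50 nM) preformed 30 min with biotin-H3(1-18)K9me3 peptide (50 nM) in PBS pH 7.4, 0.01% Tween-20. Compound added for 30 min at RT, then streptavidin donor/nickel chelate acceptor beads (10 ug/mL) for 30 min.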
# PLK1 PBD block = blocks phosphopeptide binding to human PLK1 polo-box domain. Plk1 PBD binding of FITC phosphopeptide, fluorescence polarization. Potency, µM, inactives show max response, negative = inhibition, actives largely listed as inhibitors. AID 720504. hit rate 2.8% among 360,000. P53350; also: potency is read from the fitted curve at half-maximal effect; series mostly up to about 57 µM; % is scaled to controls: 0 for no effect and ±100 for the full control effect; nearly all actives have a fitted effect of over 65% in size
# BAZ2B inh = inhibitors of human BAZ2B bromodomain. Q9UIF8. AlphaScreen BAZ2B-H3K14Ac peptide displacement. Potency, µM (titrated, usually from 114 µM), for inactives: top-dose activity change, negative = inhibition, hits mostly inhibitors. hit rate 4.4% among 360,000; also: potency is read from the fitted curve at half-maximal effect; % is scaled to controls: 0 for no effect and ±100 for the full control effect; nearly all actives have a fitted effect of over 60% in size
#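 In this displacement format the biotinylated H3(5-23) peptide acetylated at Lys14 serves as ligand at 50 nM, with BAZ2B at 50 nM in PBS pH 7.4 containing 0.01% Tween-20. Donor and acceptor beads are 10 ug/mL final.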
# GCN5L2 inh = inhibitors of human GCN5L2 histone acetyltransferase; Q92830; GCN5L2 HAT assay, ThioGlo1 CoA-SH fluorescence; Potency, µM (highest dose often 58.9 µM), without a hit: at the top dose activity change, negative = inhibition, usual class: inhibitors; hit rate 0.21% among 390,000; also: potency is read from the fitted curve at half-maximal effect; % is scaled to controls: 0 for no effect and ±100 for the full control effect
#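 GCN5L2 (20nM final) in 50mM HEPES, 0.1mM EDTA pH 7.5, 0.01% Tween-20 was preincubated 15 min at room temperature with compound, then given ThioGlo1 (50uM), H3(1-25) peptide (75uM) and acetyl-CoA (70uM); CoA-thiol fluorescence (Ex340/Em540) was read at 0 and 20 min.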
# JMJD2A Tudor = inhibitors of human JMJD2A Tudor domain; O75164; AlphaScreen JMJD2A-Tudor / H3K4me3 peptide binding; Potency, µM (top dose mostly 114 µM), for the others: at the top dose activity change, negative = inhibition, most hits filed as inhibitors; hit rate 4.4% among 390,000; also: potency is read from the fitted curve at half-maximal effect; % is scaled to controls: 0 for no effect and ±100 for the full control effect; nearly all actives have a fitted effect of over 50% in size
# PI5P4K alpha inh = PI5P4K alpha (human) kinase inhibition. P48426. PI5P4Kalpha enzyme, ADP-Glo luminescence, 60 min; active compounds read low. AID 652105. hit rate 1.2% among 330,000. max response, %; active = max response of -50% or lower; inconclusive = between -30% and -50%; inactive = -30% or higher; also: value at the top dose of about 77 µM; % is scaled to controls: 0 for no effect and ±100 for the full control effect
#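 Human PI5P4Kalpha with substrate in 0.038 M HEPES pH 7.4, 0.28 mM EGTA, 0.1% CHAPS, 5% DMSO; reaction started with 5 microM ATP (final), 60 min at room temperature. ADP formed read by ADP-Glo luminescence.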
# An asterisk follows results filed as active; u = inconclusive; x = no result shown; [ ] = remark or other dose. Unless noted, calls follow the shape of the dose curve; as a rule, active = well fitted curve in the direction sought with a large enough effect; inconclusive = small, poorly fitted or top-dose-only effect, or another doubt; inactive = no such curve, though single readings can be large; an effect the other way counts as inactive or inconclusive.
SMILES,HP1b chromo inh,PLK1 PBD block,BAZ2B inh,GCN5L2 inh,JMJD2A Tudor,PI5P4K alpha inh
O=c1cc(S(=O)(=O)Cc2ccccc2)[nH]c(=O)[nH]1,29%,-20%,x,x,-17%,-66*
Cc1ccc(NC(=O)Nc2cn(C)c(=O)c3ccccc23)c(Cl)c1,40%,x,2%,0%,-25%,x
O=C(CCc1ccccc1)NCc1ccc2c(c1)CCN2C(=O)c1ccc(Cl)cc1,25%,x,-1%,-19%,4%,x
C=CCOc1c(Br)cc(CNn2cn[nH]c2=S)cc1OC,22%,-15%,-11%,4%,79µM*,-8
COc1ccc(OC)c(C(=O)c2ccc([N+](=O)[O-])cc2)c1,-29%[57 µM],2%,x,x,89µM*,0
Cc1nnc2ccc(-c3ccc(NS(=O)(=O)c4ccccc4)cc3)nn12,-2%,2%,-26%,-13%,-27%,-12
O=C1C2=C(NC(=S)NC2c2ccc(Cl)cc2)NC(c2ccc(Cl)cc2)N1c1ccc(Cl)cc1 (stereo unspecified),18%,-2%,u,-28%,u,-52*
COC(=O)CCN1CCN(S(=O)(=O)c2ccccc2Br)CC1,u,7%,20µM*,-7%,0.79µM*,-8
COc1cccc(-c2cnc(C(O)c3ccc(C(C)(C)C)cc3)[nH]2)c1 (stereo unspecified),x,8%,x,x,x,9
CN(C)CC(C)(C)CNC(=S)NCc1ccc2c(c1)OCO2,u,u,45µM*,2%,u,1
COc1cccc(Oc2cc(NN3CCCCC3)c([N+](=O)[O-])cc2[N+](=O)[O-])c1OC,-27%,-8%,8.9µM*,-28%,u,-3
CCN1C=C(Cc2ccc(OC)cc2)C2=C(C1)C(c1ccc(OC)cc1)C(C#N)=C(N)O2 (stereo unspecified),-29%,-10%,45µM*,u,u,-13
CC(C)(Oc1ccc(Br)cc1)C(=O)Nc1cc(-c2nc3ccccc3[nH]2)ccc1Cl,29%,x,-18%,0%,-30%,x
CCN1CCN(CC(=O)N2CCCC(C(=O)c3ccc(Oc4ccccc4)cc3)C2)CC1 (stereo unspecified),14%,-6%,50µM*,0%,-25%,1
CCOC(=O)c1ccc(NS(=O)(=O)c2cc3c(cc2C)n(C)c(=O)c(=O)n3C)cc1,32%,x,0%,-8%,-6%,x
O=C(Cn1cncn1)N/N=C/c1cccc2ccccc12,26%,-3%,-6%,-4%,-10%,-3
O=C(Cc1ccc(Cl)cc1)NNC(=O)c1cnccn1,9%,30µM*,6%,-1%,50µM*,-10
COc1ccccc1-c1noc(-c2ccc(N3CCN(C)CC3)c([N+](=O)[O-])c2)n1,53%,x,1%,-7%,-2%,x
O=C(Nc1cccc(C(F)(F)F)c1)c1cc(-c2ccc(Cl)s2)nc2ccccc12,50%,x,3%,-1%,2%,x
Cc1cc(C2=CC(C)(c3cc(C)oc3C)Nc3nc(C(F)(F)F)nn32)c(C)o1 (stereo unspecified),x,x,56µM*,-7%,x,x
O=C(O)c1ccccc1C(=O)NC1CCCCNC1=O (stereo unspecified),-6%,-12%,-4%,-3%,-6%,1
O=C(CSc1c2c(nc3ccccc13)CCCC2)NCc1ccco1,39%,-3%,-14%,-3%,-4%,2
CC(=O)Nc1ccc(OCCOc2ccc(/C=C3/C(=N)N4C=CSC4=NC3=O)cc2)cc1,0%,3.4µM*,3%,-4%,-14%,u
C/C(CC(=O)Nc1ccc(N(C)C)cc1)=N\NC(=O)c1cnccn1,-7%,-23%,-35%,-4%,79µM*,0
Cc1ccc(-c2nn(-c3ccc(F)cc3)cc2C(=O)N(C)CC(=O)Nc2ccc(N3CCOCC3)cc2)cc1,10%,3%,-5%,0%,-6%,0
SMILES,HP1b chromo inh,PLK1 PBD block,BAZ2B inh,GCN5L2 inh,JMJD2A Tudor,PI5P4K alpha inh
COc1cc(OC)cc(C(=O)Nc2nc(-c3nnn(-c4ccc(F)c(Cl)c4)c3C)ns2)c1,3%,x,-26%,13%,-11%,x
CCCN(CC(=O)Nc1ccccc1C)C(=O)c1cccc(S(=O)(=O)N2CCN(c3ccccc3)CC2)c1,-1%,-12%,1%,-13%,-25%,-5
S=c1[nH]nc(-c2cccs2)n1/N=C/c1cn(-c2ccccc2)nc1-c1cccs1,-20%,-22%,u,0%,u,-25
CCCCCc1c(O)nc(SCC(=O)NCC2CCCO2)[nH]c1=O (stereo unspecified),-3%,27µM*,-3%,0%,-12%[11.4 µM],-22
CC1(C)CC2C1CC[C@]1(C)CCC3C(C(=O)O)CC(=O)O[C@]32C1 (stereo partly specified),x,x,x,7.9µM*,x,x
CC(C)Cn1c(-c2csc3ccccc23)n[nH]c1=S,2%,-12%,-9%,-6%,79µM*,9
Cc1c(C=N)c(O)n(C)c(=O)c1C#N,-12%,-1%,-1%,-9%,-8%,-3
O=S1(=O)N=C(Oc2ccccc2F)c2ccccc21,x,x,x,x,79µM*,x
O=C(NCC1CCCO1)c1cc(C(=O)c2ccc(Cl)cc2Cl)c[nH]1 (stereo unspecified),37%,0%,-17%,-10%,-3%,-11
COc1cccc(C2=NOC(C(=O)Nc3cc(OC)c(OC)c(OC)c3)C2)c1 (stereo unspecified),20%,-2%,-1%,-4%,-18%,x
Cc1ccc(-c2nnn(CC(=O)NCC3COCCO3)n2)o1 (stereo unspecified),u,30µM*,-2%,0%,50µM*,-15
O=C(CSc1ncccn1)Nc1cc(Cl)ccc1[N+](=O)[O-],38%,-1%,x,-2%,-19%[57.1 µM],-7
CCN(CC)C(=O)C1=C(C)N(CCCOC)C(=O)C(CC(=O)NCC2CCCCC2)C1 (stereo unspecified),x,1%,x,x,x,-2
Cc1nc(/C(=N/O)C(N)=O)cs1,9%,24µM*,50µM*,0%,-15%[11.4 µM],1
Cn1c(=O)n(C)c2cc(N3CCOCC3)c(NS(=O)(=O)c3ccc(Br)cc3)cc21,25%,x,50µM*,-9%,-16%,x
CCOC(=O)C1=C(O)/C(=C/c2cc(OC)c(O)c(OC)c2)SC1=Nc1ccc(OC)cc1,9%,10%,-34%,-8%,-21%,2
Cc1cnc(=O)[nH]c1SCc1ccc([N+](=O)[O-])cc1,12%,u,u,0%,-29%,1
COC(=O)C(C(=O)OC)c1ccccc1NS(=O)(=O)c1c(C)cc(C)cc1C,x,1%,x,x,x,4
CCS(=O)(=O)NC(=O)C1(C)CCN1C(=O)Cc1ccc(Cl)cc1Cl (stereo unspecified),x,0%,x,x,x,10
Cc1cc(C=C2C(=O)CCCC2=O)c(C)n1-c1ccccc1,-12%,u,50µM*,-19%,u,u
O=C(Nc1ccc(Cl)cc1)[C@@H]1[C@@H]2C(=O)N(c3ccc4ccccc4c3)C(=O)[C@@H]2[C@H]2C=CC=NN21,-4%,-10%,u,-15%,63µM*,x
COc1cc2nc(NCCC(C)C)n3nc(-c4ccccc4)nc3c2cc1OC,-10%,x,-10%,-5%,-13%,x

# Screening data as filed in PubChem.
